CYP2C9 inh: inhibitors of human CYP2C9. P11712. CYP2C9 Supersomes, luciferin-H conversion, luminescence. inhibition, % at 5 µM. actives 20% (n = 96,000). AID 777;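 active means blocking of liver enzyme CYP2C9 beyond about 50% at 5 µM, limit read from the data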
Target sequence (P11712 whole entry, looked up): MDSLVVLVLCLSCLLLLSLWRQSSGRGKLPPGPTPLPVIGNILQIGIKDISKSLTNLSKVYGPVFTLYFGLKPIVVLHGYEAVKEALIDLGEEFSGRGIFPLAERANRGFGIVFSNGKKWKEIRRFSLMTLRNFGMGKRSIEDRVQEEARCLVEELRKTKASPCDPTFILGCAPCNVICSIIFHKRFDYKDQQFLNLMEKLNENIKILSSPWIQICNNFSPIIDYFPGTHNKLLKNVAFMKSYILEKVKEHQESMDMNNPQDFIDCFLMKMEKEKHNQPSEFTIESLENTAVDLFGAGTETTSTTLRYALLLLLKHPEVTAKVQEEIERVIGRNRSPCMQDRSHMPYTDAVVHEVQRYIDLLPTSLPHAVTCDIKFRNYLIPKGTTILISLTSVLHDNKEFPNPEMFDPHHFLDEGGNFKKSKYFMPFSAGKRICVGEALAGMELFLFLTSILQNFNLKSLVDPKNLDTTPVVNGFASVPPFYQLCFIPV
sEH act: activators of human soluble epoxide hydrolase. P34913. purified human sEH enzymatic activity, activator screen. activation, % at 2 µM. actives 0.04% (n = 91,000). AID 717; in the data active means activation above about 37%
sEH inhibitor: soluble epoxide hydrolase (human) inhibition; actives 0.34% (n = 91,000); P34913; inhibition, % at 2 µM; recombinant human sEH enzymatic activity assay; AID 707; in the data active means inhibition above about 80%
CYP2C19 act: increases human CYP2C19 enzyme activity | 96,000 tested, under 10 active | activation factor at 5 µM | P33261 | recombinant CYP2C19, luciferin-H EGE luminescence; hits give high values; 0 = fully inhibited enzyme, 1 = untreated enzyme;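 active means activation factor of at least 2 at 5 µM in the primary screen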
CYP2C19 inh: blocks human cytochrome P450 2C19; actives 21% (n = 96,000); AID 778; inhibition, % at 5 µM; CYP2C19 Supersomes, luciferin-H EGE luminescence, 30 min; P33261;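 active means CYP2C19 inhibition above a set limit at 5 µM in the primary screen, cut at about 50% in these data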
CYP2C9 activ: increases human cytochrome P450 2C9 activity; actives 1.4% (n = 96,000); recombinant CYP2C9, luciferin-H conversion, luminescence; hits give high values; factor 1 = untreated enzyme, 0 = blocked; activation factor at 5 µM;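 active means activation factor of 2 or more for CYP2C9 at a 5 µM dose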
Large screens that a line does not name were inactive. Sampled rows, rich in hits. Any-hit rate of the full collection: about 27%.

S=c1[nH]ncn1/N=C/c1ccc(N2CCOCC2)cc1	none
COc1ccc(-c2nc(CSCC(=O)NCc3ccc4c(c3)OCO4)c(C)o2)cc1	CYP2C9 inh 89.2, CYP2C19 inh 95.3
CC1=CC(C)(C)Nc2ccc(OC(=O)C(C)N3C(=O)c4ccccc4C3=O)cc21 (stereo not drawn)	CYP2C9 inh 87.4
CCOC(=O)C1=C(c2ccccc2)NC(=O)NC1c1ccc(N(C)C)cc1 (stereo not drawn)	CYP2C19 inh 80 (no result: sEH act, sEH inhibitor)
CCn1cc(C(=O)N2CC(C)CC(C)C2)c(=O)c2cc(S(=O)(=O)N3CCOCC3)ccc21 (stereo not drawn)	none
c1ccc(-c2cc3n(c2)CCc2ccccc2-3)cc1	none (no result: CYP2C9 inh, CYP2C19 act, CYP2C19 inh, CYP2C9 activ)
CC(C)N(C(=O)N1CCC(c2nc(-c3ccncc3)no2)CC1)C(C)C	CYP2C19 inh 66
CN1CCN(C(=O)C23CCC(C)(c4nc5ccccc5nc42)C3(C)C)CC1 (stereo not drawn)	none
COc1ccc(Nc2ccc3nnc(-c4ccc(Br)cc4)n3n2)cc1	none
c1ccc(Cn2nnc3c(N4CCCC4)ncnc32)cc1	none
N/C(CN1CCCC1=O)=N\OC(=O)c1ccccc1Cl	none
CC1CC(=O)N(CC(=O)N2CCCC2)c2ccccc2S1 (stereo not drawn)	none (no result: sEH act, sEH inhibitor)
Cc1ccc(-c2cc(-c3cccc(F)c3)n[nH]2)c(O)c1	CYP2C9 inh 70.1
Cn1ncc(Cl)c1C(=O)N1CCCc2ccccc21	CYP2C9 inh 63, CYP2C19 inh 54
COCCn1c(=O)[nH]c2cc(C(=O)NCCN3CCN(c4cccc(Cl)c4)CC3)ccc2c1=O	none (no result: CYP2C9 inh, CYP2C19 act, CYP2C19 inh, CYP2C9 activ)
COc1ccc(CNC(=O)c2ccc(NC(=O)CC3SC(N4CCCC4)=NC3=O)cc2)cc1 (stereo not drawn)	none
COc1ccc(N2CCN(Cc3nc4c(c(=O)n(C)c(=O)n4C)n3C(C)C(C)=O)CC2)cc1 (stereo not drawn)	none
CCS(=O)(=O)N1CCC(C(=O)c2ccc(Cl)cc2)CC1	none (no result: CYP2C9 inh, CYP2C19 act, CYP2C19 inh, CYP2C9 activ)
Cc1cc(C)nc(/N=C2\NC(=O)CC(C(=O)O)N2c2ccc(Cl)cc2)n1 (stereo not drawn)	none
CC(NCc1ccc(N(C)C)cc1)C1CC2CCC1C2 (stereo not drawn)	CYP2C19 inh 86
COc1ccc(OCC(=O)OCC(=O)NCc2ccco2)cc1	none
CCOC(=O)C1=C(C)NC(=O)NC1c1ccc(OCCO)c(OC)c1 (stereo not drawn)	none
COC(=O)c1cccc(NC(=O)C2C3CCC(C3)C2C(=O)O)c1 (stereo not drawn)	none
CC(=O)Nc1ccc(NC(=O)CC2Nc3cccc4cccc(c34)NC2=O)cc1 (stereo not drawn)	CYP2C9 inh 63
COCCNC(=O)COc1ccccc1Cl	none
CCCN(CCC)S(=O)(=O)c1ccc(NC(=O)Cc2cccs2)cc1	CYP2C9 inh 84, CYP2C19 inh 50
O=C(O)c1ccnc(C(=O)O)c1	none (no result: sEH act, sEH inhibitor)
CCOC(=O)C1=C(N)N(c2ccc(N3CCCCC3)cc2)C(=O)C1	none
COc1ccc(S(=O)(=O)N(CC(=O)N2CCOCC2)c2cc(Cl)ccc2OC)cc1OC	none (no result: sEH act, sEH inhibitor)
O=C(Cn1cc2c(n1)CCCC2)Nc1cc(-c2cccc(Cl)c2)no1	CYP2C9 inh 56.9 (no result: sEH act, sEH inhibitor)
O=C(CN1C(=O)CC(c2ccco2)Sc2ccccc21)Nc1ccccc1F (stereo not drawn)	none (no result: CYP2C9 inh, CYP2C19 act, CYP2C19 inh, CYP2C9 activ)
O=C(NCC1CCCO1)c1onc(CSc2ccc(F)c(F)c2)c1C(=O)O (stereo not drawn)	none
O=C1CN(C(=O)c2ccc(Br)o2)C(c2ccccc2)c2cc(Cl)ccc2N1 (stereo not drawn)	CYP2C9 inh 100.3, CYP2C19 inh 85.6
O=C(CSc1nnc(-c2cccs2)n1Cc1ccccc1)NCc1ccc2c(c1)OCO2	CYP2C9 inh 79, CYP2C19 inh 53
O=C(Nc1nc(-c2ccccc2)ns1)c1cccs1	none (no result: sEH act, sEH inhibitor)
O=C(/C=C/c1cccs1)NC(=S)NNC(=O)Cc1cccs1	none (no result: CYP2C9 inh, CYP2C19 act, CYP2C19 inh, CYP2C9 activ)
COC(=O)C1=CN(c2cccc(C)c2)C=C(C(=O)OC)C1c1cc(OC)c(O)c([N+](=O)[O-])c1	CYP2C9 inh 50.7
Cn1c(=O)c2c(nc(NCc3cccnc3)n2Cc2ccc(Cl)cc2)n(C)c1=O	CYP2C9 inh 70, CYP2C19 inh 54
COc1ccc(S(=O)(=O)N(C)CC(=O)Nc2ccccc2C(F)(F)F)cc1OC	CYP2C19 inh 76.1
O=C(O)C1C2C=CC(C2)C1C(=O)OCc1ccccc1 (stereo not drawn)	none
c1cncc(-c2nn3c(Cn4cnc5ccccc54)nnc3s2)c1	none
O=C(NCC1CCCO1)C1CC(=O)N(c2ccc(F)c(Cl)c2)C1 (stereo not drawn)	none
c1ccc(OCCSc2nnnn2-c2ccccc2)cc1	none
O=C(CN1CCN(c2ccc(F)cc2)CC1)N1CCC(Cc2ccccc2)CC1	CYP2C9 inh 69, CYP2C19 inh 54
CCc1ccc(CC)c(S(=O)(=O)Nc2ccc(C(=O)O)c(O)c2)c1	CYP2C9 inh 83
CCOC(=O)C(Sc1ncnc2c1sc1nc(N3CCOCC3)c3c(c12)CCCC3)c1ccccc1 (stereo not drawn)	none
Cn1c(CSc2nc3ccc(Br)cc3[nH]2)nc2ccccc21	CYP2C19 inh 82
CCC(CC)NC(=O)Cc1ccccc1OC	CYP2C19 inh 78
C=CCNC(=O)c1onc(CSc2ccc(C)c(C)c2)c1C(=O)O	CYP2C9 inh 88.4, CYP2C19 inh 94.1
CCNc1cc2oc(=O)c(CN3CCOCC3)c(C)c2cc1C	CYP2C9 activ 3.3
COC(=O)c1c(NC(=O)C2c3ccccc3Oc3ccccc32)sc(C)c1C	none
N#Cc1c(NC(=O)c2ccccc2)sc2c1CCC2	none
O=C(COC(=O)CNC(=O)C1CCCCC1)Nc1ccc2ccccc2c1	CYP2C19 inh 69.0
Cc1csc(NC(=O)Cn2cnnn2)n1	none
CCOc1ccccc1N1CCN(Cc2ccc(Br)s2)CC1	CYP2C9 inh 52
CN(C)c1ccc(C(C(=O)NC(C)(C)C)N(C(=O)c2csnn2)C2CC2)cc1 (stereo not drawn)	none
CCCCCOc1ccc(CN2CCOCC2)cc1Cl	CYP2C9 inh 55, CYP2C19 inh 76 (no result: sEH act, sEH inhibitor)
COC(=O)C(NC(=O)c1ccccc1C)(Nc1ncc(S(=O)(=O)c2ccc([N+](=O)[O-])cc2)s1)C(F)(F)F (stereo not drawn)	CYP2C9 inh 60
COc1ccc(NC2=NCC(=O)N2c2ccccc2)c(OC)c1	CYP2C9 inh 52.4, CYP2C19 inh 64.0
Cc1csc(-c2cnn(-c3ccccc3)c2NC(=O)c2cccc(F)c2)n1	none
CNc1nc2sc3c(c2c(=O)n1C)CC(C)(C)SC3	CYP2C9 inh 56, CYP2C19 inh 73 (no result: sEH act, sEH inhibitor)
CC(/C=N/NC(=O)C(O)c1ccccc1)=C\c1ccccc1 (stereo not drawn)	none
CNC(=O)CN(c1ccc(C(C)C)cc1)S(C)(=O)=O	CYP2C19 inh 61
O=C(NCC(=O)N(c1ccccc1)C(C(=O)NC1CCCCC1)c1ccncc1)c1ccco1 (stereo not drawn)	none
Clc1ccc(OCCSc2ncccn2)cc1	none
CC1=C(C(=O)OC2CCCC2)C(c2ccc(C)o2)C2=C(CC(c3cccs3)CC2=O)N1 (stereo not drawn)	CYP2C9 inh 72
Cc1cc(C)nc(SCC(=O)Nn2cnnc2)n1	none (no result: sEH act, sEH inhibitor)
O=C1CC2CS(=O)(=O)CC2N1C1CCCCC1 (stereo not drawn)	none
N#Cc1ccc(CSc2nnc(-c3cnccn3)o2)cc1	CYP2C19 inh 70
Cc1ccc(CSC2=Nc3ccccc3C3=NC(CCC(=O)NCc4ccco4)C(=O)N23)cc1 (stereo not drawn)	CYP2C9 inh 87
CC1CCN(C(c2ccccc2)c2nnnn2C(C)(C)C)CC1 (stereo not drawn)	none (no result: sEH act, sEH inhibitor)
Cn1c(NCCCN2CCOCC2)nc2c1c(=O)n(Cc1ccc(Cl)c(Cl)c1)c(=O)n2C	none (no result: sEH act, sEH inhibitor)

Source: PubChem BioAssay
